Reference: PubChem BioAssay AID1159580 (chemical genetic matrix, 2015)
The whole screen tested about 5,500 compounds, of which about 2,000 (36%) were called active. About 18% were inconclusive and are not listed. Rule as the data show it: active = normalized growth mostly below about 0.91 (no sharp cut-off); inconclusive = no clear call, values can overlap the other calls; inactive = mostly above about 0.92. This is one part of the list.

Assay: chemical genetic growth profiling, strain panel (AID 1159580);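 also: tested at 20 µM; growth read once vehicle control cultures reached saturation at 30 °C; 1 = growth at the plate median or of vehicle wells; lower values mean less growth of the strain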
Settings: growth OD

Measured: normalized growth

COC(=O)CCCOc1ccc(Cl)cc1Cl
inactive: S. cerevisiae deletion strains, locus YJR043C, strain POL32, hits give low values 0.979 | S. cerevisiae deletion strains, locus YJR075W, strain HOC1, hits give low values 0.995 | S. cerevisiae deletion strains, locus YKL009W, strain mrt4, hits give low values 1.01 | S. cerevisiae deletion strains, locus YKL068W, hits give low values 0.98 | S. cerevisiae deletion strains, locus YKL085W, strain MDH1 (second series), hits give low values 0.982 | S. cerevisiae deletion strains, locus YKL085W, strain MDH1, hits give low values 0.982 | S. cerevisiae deletion strains, locus YKL160W, strain elf1, hits give low values 0.964 | S. cerevisiae deletion strains, locus YKL190W, strain CNB1, hits give low values 0.99 | S. cerevisiae deletion strains, locus YKR001C, strain vps1, hits give low values 0.987 | S. cerevisiae deletion strains, locus YKR026C, strain gcn3, hits give low values 0.946 | S. cerevisiae deletion strains, locus YKR091W, strain srl3, hits give low values 0.96 | S. cerevisiae deletion strains, locus YLL001W, strain dnm1, hits give low values 0.957 | S. cerevisiae deletion strains, locus YLL026W, hits give low values 0.957 | S. cerevisiae deletion strains, locus YLL041C, strain sdh2, hits give low values 0.957 | S. cerevisiae deletion strains, locus YLR027C, strain aat2, hits give low values 0.952 | S. cerevisiae deletion strains, locus YLR039C, strain RIC1, hits give low values 0.982 | S. cerevisiae deletion strains, locus YLR058C, strain SHM2, hits give low values 1 | S. cerevisiae deletion strains, locus YLR102C, strain apc9, hits give low values 0.997 | S. cerevisiae deletion strains, locus YLR221C, strain rsa3, hits give low values 0.967 | S. cerevisiae deletion strains, locus YLR258W, strain gsy2, hits give low values 0.951 | S. cerevisiae deletion strains, locus YLR262C, strain YPT6 (second series), hits give low values 0.92 | S. cerevisiae deletion strains, locus YLR262C, strain YPT6, hits give low values 0.925 | S. cerevisiae deletion strains, locus YLR268W, strain sec22, hits give low values 1.01 | S. cerevisiae deletion strains, locus YLR320W, strain mms22, hits give low values 0.924 | S. cerevisiae deletion strains, locus YLR330W, strain CHS5, hits give low values 0.991 | S. cerevisiae deletion strains, locus YLR342W, strain FKS1 (second series), hits give low values 1 | S. cerevisiae deletion strains, locus YLR342W, strain FKS1, hits give low values 0.948 | S. cerevisiae deletion strains, locus YLR357W, strain rsc2, hits give low values 0.97 | S. cerevisiae deletion strains, locus YLR370C, strain arc18, hits give low values 0.963 | S. cerevisiae deletion strains, locus YLR371W, strain rom2, hits give low values 0.999 | S. cerevisiae deletion strains, locus YLR384C, strain iki3, hits give low values 0.957 | S. cerevisiae deletion strains, locus YLR418C, strain cdc73, hits give low values 1.02 | S. cerevisiae deletion strains, locus YML016C, strain PPZ1, hits give low values 0.988 | S. cerevisiae deletion strains, locus YML032C, strain rad52, hits give low values 1.01 | S. cerevisiae deletion strains, locus YML120C, strain ndi1, hits give low values 0.967 | S. cerevisiae deletion strains, locus YML124C, strain tub3, hits give low values 0.995 | S. cerevisiae deletion strains, locus YMR058W, strain fet3, hits give low values 0.966 | S. cerevisiae deletion strains, locus YMR078C, strain ctf18, hits give low values 1 | S. cerevisiae deletion strains, locus YMR125W, strain sto1, hits give low values 0.954 | S. cerevisiae deletion strains, locus YMR129W, hits give low values 0.95 | S. cerevisiae deletion strains, locus YMR205C, strain PFK2, hits give low values 0.948 | S. cerevisiae deletion strains, locus YMR223W, strain ubp8, hits give low values 1.01 | S. cerevisiae deletion strains, locus YMR231W, strain pep5, hits give low values 0.949 | S. cerevisiae deletion strains, locus YMR263W, strain SAP30, hits give low values 0.999 | S. cerevisiae deletion strains, locus YMR307W, strain GAS1, hits give low values 0.98 | S. cerevisiae deletion strains, locus YNL067W, strain RPL9B, hits give low values 0.995 | S. cerevisiae deletion strains, locus YNL071W, strain lat1, hits give low values 0.967 | S. cerevisiae deletion strains, locus YNL128W, strain TEP1, hits give low values 1 | S. cerevisiae deletion strains, locus YNL153C, strain GIM3, hits give low values 0.999 | S. cerevisiae deletion strains, locus YNL209W, strain ssb2, hits give low values 0.962 | S. cerevisiae deletion strains, locus YNL233W, strain BNI4, hits give low values 1 | S. cerevisiae deletion strains, locus YNL248C, strain rpa49, hits give low values 0.964 | S. cerevisiae deletion strains, locus YNL250W, strain rad50, hits give low values 0.978 | S. cerevisiae deletion strains, locus YNL271C, strain bni1, hits give low values 0.976 | S. cerevisiae deletion strains, locus YNL298W, strain CLA4, hits give low values 0.985 | S. cerevisiae deletion strains, locus YNL307C, strain MCK1, hits give low values 0.968 | S. cerevisiae deletion strains, locus YNL322C, strain KRE1 (second series), hits give low values 0.957 | S. cerevisiae deletion strains, locus YNL322C, strain KRE1, hits give low values 0.994 | S. cerevisiae deletion strains, locus YNR049C, strain mso1, hits give low values 0.95 | S. cerevisiae deletion strains, locus YNR052C, strain pop2, hits give low values 1.01 | S. cerevisiae deletion strains, locus YOL006C, strain TOP1, hits give low values 0.971 | S. cerevisiae deletion strains, locus YOL012C, strain htz1 1.55 | S. cerevisiae deletion strains, locus YOL147C, strain pex11, hits give low values 0.99 | S. cerevisiae deletion strains, locus YOR001W, strain rrp6, hits give low values 0.983 | S. cerevisiae deletion strains, locus YOR061W, strain CKA2, hits give low values 0.989 | S. cerevisiae deletion strains, locus YOR069W, strain VPS5, hits give low values 1 | S. cerevisiae deletion strains, locus YOR070C, strain gyp1, hits give low values 0.956 | S. cerevisiae deletion strains, locus YOR080W, strain dia2, hits give low values 0.946 | S. cerevisiae deletion strains, locus YOR083W, strain WHI5, hits give low values 0.957 | S. cerevisiae deletion strains, locus YOR106W, strain vam3, hits give low values 0.991 | S. cerevisiae deletion strains, locus YOR136W, strain idh2, hits give low values 1 | S. cerevisiae deletion strains, locus YOR144C, strain elg1, hits give low values 0.998 | S. cerevisiae deletion strains, locus YOR184W, strain ser1, hits give low values 0.993 | S. cerevisiae deletion strains, locus YOR265W, strain rbl2, hits give low values 0.956 | S. cerevisiae deletion strains, locus YOR270C, strain vph1, hits give low values 0.963 | S. cerevisiae deletion strains, locus YOR290C, strain snf2, hits give low values 0.974 | S. cerevisiae deletion strains, locus YOR316C, strain cot1, hits give low values 1 | S. cerevisiae deletion strains, locus YPL051W, strain arl3, hits give low values 0.972 | S. cerevisiae deletion strains, locus YPL055C, strain LGE1, hits give low values 0.978 | S. cerevisiae deletion strains, locus YPL078C, strain atp4, hits give low values 0.948 | S. cerevisiae deletion strains, locus YPL106C, strain sse1, hits give low values 0.964 | S. cerevisiae deletion strains, locus YPL240C, strain hsp82, hits give low values 0.948 | S. cerevisiae deletion strains, locus YPL241C, strain CIN2, hits give low values 0.993 | S. cerevisiae deletion strains, locus YPR119W, strain clb2, hits give low values 0.995 | S. cerevisiae deletion strains, locus YPR141C, strain kar3, hits give low values 0.981 | S. cerevisiae deletion strains, locus YPR163C, strain tif3, hits give low values 1 | S. cerevisiae deletion strains, locus YPR167C, strain met16, hits give low values 0.999 | S. cerevisiae deletion strains, strain wtn01, hits give low values 0.995 | S. cerevisiae strains, strain wild type, hits give low values 0.975
